This passage reports binding signal results from article PMC5836133, “The intracellular immune receptor Rx1 regulates the DNA-binding activity of a Golden2-like transcription factor”.

In all, about 16,000 sequences were measured (“e-score”: median about -0.044, highest 2% from about 0.38 on). For the sample, the highest values were picked, then their nearest neighbours and some sequences at random.

The target of this experiment is T1, GST-NbGlk1(82-244) (Nicotiana benthamiana).
T1 chain: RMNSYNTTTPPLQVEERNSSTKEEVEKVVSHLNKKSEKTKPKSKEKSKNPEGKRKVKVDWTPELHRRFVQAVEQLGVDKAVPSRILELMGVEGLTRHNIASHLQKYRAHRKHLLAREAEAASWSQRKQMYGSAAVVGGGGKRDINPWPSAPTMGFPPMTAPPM
Briefly: protein-binding microarray; NbGlk1 is a Golden2-like transcription factor of Nicotiana benthamiana; high values mean tight binding. Conditions: protein: recombinant; tags: GST (pTH6838); dsDNA, one strand shown.
On to CAATCAAA, for which the binding signal is 0.214 ± 0.036 E-score.

On to AGAGAATA, for which the binding signal was found to be 0.243 ± 0.0561 E-score. With AATATTGG the figure was 0.202 ± 0.105 E-score; with ATAAAATA, 0.22 ± 0.00301 E-score; with CAATCCGG, 0.328 ± 0.0049 E-score. The figure for CAATCCGA is 0.35 ± 0.00607 E-score; for ATCTGCGA it is 0.35 ± 0.033 E-score; for AGCAAGAT it is 0.309 ± 0.0213 E-score. With ATTCTGCG the figure was 0.217 ± 0.0166 E-score. Turning to ACGTAATC, the binding signal was determined as 0.4759 ± 0.00151 E-score. The figure for AATCATCT is 0.205 ± 0.0194 E-score.

As for ACAATCTA, the binding signal was determined as 0.3803 ± 0.00317 E-score. With ATATAGAT, the binding signal was 0.352 ± 0.0482 E-score. With ATCTCCTG the figure was 0.3116 ± 0.00208 E-score.

In the case of AAATTCGA, the binding signal worked out at 0.219 ± 0.058 E-score. The figure for AGGATTGC is 0.45 ± 0.0104 E-score; for AATCTTTA it is 0.352 ± 0.0119 E-score. Take ACATGTGA: the binding signal came out at 0.201 ± 0.017 E-score.

Turning to AAGGAATC, the binding signal turned out to be 0.396 ± 0.0666 E-score. The figure for ATGGATAC is 0.25 ± 0.0455 E-score; for ATTTTCTC it is 0.316 ± 0.054 E-score. As to AGAAATCG, the binding signal was determined as 0.338 ± 0.0619 E-score. Take AGATATAC: the binding signal was determined as 0.241 ± 0.00443 E-score. The figure for ACTTAGAT is 0.257 ± 0.118 E-score. The figure for AATCAGGC is 0.2903 ± 0.0023 E-score; for CAGATCCA it is 0.23 ± 0.064 E-score. The figure for ATATCGCG is 0.415 ± 0.00817 E-score; for ATGATTTC it is 0.387 ± 0.0129 E-score.

For the sequence ATTCTTTA, the binding signal was 0.258 ± 0.0767 E-score.

On to CAGATTTA, for which the binding signal is 0.276 ± 0.0107 E-score. With ATCTCAGC the figure was 0.22 ± 0.0276 E-score; with ATATTTTC, 0.363 ± 0.0153 E-score; with AATCCATA, 0.3787 ± 0.000904 E-score. With ATCGTAAC the figure was 0.244 ± 0.00995 E-score. With AATCTGAA the figure was 0.444 ± 0.0239 E-score.

On to AAAAATCC, for which the binding signal came to 0.437 ± 0.00502 E-score.

With AAATCTCC, the binding signal is 0.439 ± 0.00952 E-score.

Regarding ACGATTTC, the binding signal came to 0.411 ± 0.0236 E-score. The figure for AATCATAC is 0.263 ± 0.039 E-score; for ATACAGAA it is 0.221 ± 0.0562 E-score; for ATATCGCA it is 0.355 ± 0.0163 E-score. With ACCGAATC the figure was 0.363 ± 0.0171 E-score; with AATCACTG, 0.269 ± 0.00608 E-score; with AGATCTCA, 0.413 ± 0.0152 E-score. The figure for AAATATCC is 0.42 ± 0.011 E-score; for AGATTTAA it is 0.269 ± 0.0136 E-score; for AGGTAATC it is 0.416 ± 0.00105 E-score.

On to AAAATATC, for which the binding signal came out at 0.406 ± 0.00752 E-score. Turning to AAGATCTG, the binding signal was determined as 0.362 ± 0.0161 E-score. Take AAATATGG: the binding signal turned out to be 0.272 ± 0.0577 E-score. The figure for AGATCTAG is 0.349 ± 0.0106 E-score; for AGATACGC it is 0.422 ± 0.0238 E-score; for ATGATATG it is 0.251 ± 0.0218 E-score. The figure for AGATCGTC is 0.3356 ± 0.00264 E-score. With ATGGTAAT the figure was 0.305 ± 0.00923 E-score.

With AGTATCTC, the binding signal is 0.235 ± 0.067 E-score. Regarding ATTCTAAA, the binding signal was 0.221 ± 0.0153 E-score.

Regarding CAAAGATA, the binding signal worked out at 0.225 ± 0.0785 E-score.

In the case of ATTTCGGA, the binding signal was determined as 0.309 ± 0.0179 E-score. The figure for AATCAATC is 0.25188 ± 0.000161 E-score.

As for AATCTTGC, the binding signal is 0.3479 ± 0.00119 E-score. With AAATCGAT the figure was 0.336 ± 0.0651 E-score; with CAGATATG, 0.393 ± 0.0499 E-score; with AATTACGT, 0.26 ± 0.0756 E-score. The figure for CAGCAATC is 0.339 ± 0.0127 E-score; for ACGATTAC it is 0.407 ± 0.0433 E-score. With AGAATCGG the figure was 0.375 ± 0.00432 E-score. In the case of ACGGATAT, the binding signal was 0.381 ± 0.03 E-score. The figure for AGATTTAC is 0.349 ± 0.00929 E-score. The figure for ATCTTTTC is 0.289 ± 0.0307 E-score; for CAATCGAA it is 0.202 ± 0.113 E-score; for CAATCTAC it is 0.341 ± 0.0196 E-score. Consider ATCCGGTA, for which the binding signal was 0.286 ± 0.0898 E-score. CACGATCG: the binding signal is 0.23 ± 0.0866 E-score. The figure for ACGTATAA is 0.241 ± 0.0276 E-score; for AATCAGAT it is 0.341 ± 0.0502 E-score. With AATCCGGA the figure was 0.42 ± 0.0333 E-score. Regarding AGGATTCG, the binding signal came out at 0.352 ± 0.0252 E-score.

In the case of ATATTTTG, the binding signal is 0.274 ± 0.0771 E-score.

As for AATAGATT, the binding signal amounted to 0.406 ± 0.0231 E-score. The figure for AAATCGGG is 0.354 ± 0.0193 E-score; for ATATCCAA it is 0.407 ± 0.00723 E-score; for AATCATAT it is 0.28 ± 0.0597 E-score. The figure for ATCTGTTC is 0.214 ± 0.0509 E-score; for AAGGATAT it is 0.387 ± 0.00749 E-score; for ATCTGGAA it is 0.351 ± 0.0575 E-score.
